In the library only some 1.2% were active in any assay of this set; here they are far more common.
AGP1-GFP MLPCN – modulators of TOR pathway AGP1-GFP in S. cerevisiae; S. cerevisiae AGP1-GFP multiplex flow cytometry, 3 h; GFP as percent of DMSO wells; GFP response vs DMSO, % at 10 µM; 0.02% of 320,000 active; AID 2066;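 active = GFP response relative to DMSO above a set limit, near screen average plus 3 SD, cut at about 150% in these data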;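 also: median GFP channel fluorescence of the gated AGP1 strain per well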
Pemphigus Ab inh – inhibitors of pemphigus antibody binding to human desmoglein-3. binding (percent of control), % at 10 µM. P32926. DSG3-coupled beads, scFv-anti-DSG3-GFP binding, flow cytometry; hits give low values. 0.48% of 310,000 active;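 active = binding more than 3 SD below its plate's average and above zero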;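 also: hits lower antibody fragment binding to DSG3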
Target sequence (P32926 whole entry, looked up, the tested form may be a part): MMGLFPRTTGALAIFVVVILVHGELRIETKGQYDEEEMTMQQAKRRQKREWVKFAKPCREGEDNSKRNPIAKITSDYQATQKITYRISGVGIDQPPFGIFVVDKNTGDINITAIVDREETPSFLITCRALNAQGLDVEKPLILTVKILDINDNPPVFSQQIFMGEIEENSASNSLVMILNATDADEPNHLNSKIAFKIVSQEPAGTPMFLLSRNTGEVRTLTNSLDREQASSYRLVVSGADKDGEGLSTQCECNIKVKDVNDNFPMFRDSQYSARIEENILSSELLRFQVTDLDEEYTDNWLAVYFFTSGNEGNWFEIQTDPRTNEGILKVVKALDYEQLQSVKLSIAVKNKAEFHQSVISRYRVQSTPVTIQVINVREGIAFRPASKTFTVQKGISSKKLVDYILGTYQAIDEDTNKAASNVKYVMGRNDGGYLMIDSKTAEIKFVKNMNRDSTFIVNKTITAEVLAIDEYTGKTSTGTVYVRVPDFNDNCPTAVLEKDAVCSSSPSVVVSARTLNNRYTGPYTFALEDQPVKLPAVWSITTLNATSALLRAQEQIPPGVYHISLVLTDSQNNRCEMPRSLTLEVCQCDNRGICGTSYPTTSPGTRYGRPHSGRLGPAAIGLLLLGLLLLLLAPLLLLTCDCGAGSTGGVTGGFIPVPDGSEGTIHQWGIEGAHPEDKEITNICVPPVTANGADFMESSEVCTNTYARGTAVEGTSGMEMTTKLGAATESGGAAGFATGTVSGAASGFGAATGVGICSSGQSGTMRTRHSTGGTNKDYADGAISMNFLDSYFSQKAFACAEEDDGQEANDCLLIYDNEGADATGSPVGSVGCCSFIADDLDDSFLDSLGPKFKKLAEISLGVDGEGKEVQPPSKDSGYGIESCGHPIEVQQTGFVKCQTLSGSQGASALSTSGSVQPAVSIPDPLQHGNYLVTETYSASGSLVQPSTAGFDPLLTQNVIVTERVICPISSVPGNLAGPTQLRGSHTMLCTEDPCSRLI
CIT2 TOR yeast – modulators of TOR pathway CIT2-GFP in S. cerevisiae | 0.065% of 320,000 active | GFP response vs DMSO, % at 10 µM | S. cerevisiae CIT2-GFP strain, flow cytometry, 3 h; 100 means same as DMSO wells | AID 2029;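 active = GFP response relative to DMSO above a set limit, near the screen mean plus 3 SD, cut at about 150% in these data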;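 also: ratio of well median GFP fluorescence to mean of DMSO wells on the plate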
LAP4-GFP MLPCN – yeast TOR pathway LAP4-GFP modulation; S. cerevisiae LAP4-GFP multiplex, flow cytometry GFP, 3 h; median GFP as percent of DMSO wells; GFP response vs DMSO, % at 10 µM; 0.34% of 320,000 active; AID 2023;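 active = GFP response vs DMSO above a set limit, about the screen mean plus 3 SD, cut at about 150% in these data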
RPL19A TOR yeast – alters RPL19A-GFP fluorescence in TOR pathway yeast screen; S. cerevisiae RPL19A-GFP strain, flow cytometry, 3 h; hits give low values; percent response vs DMSO, % at 10 µM; 0.3% of 330,000 active; AID 2025;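 active = percent response vs DMSO below 50%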;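 also: median channel GFP fluorescence of the barcoded RPL19A-GFP strain; ratio of sample median GFP to plate DMSO average so 100% = DMSO; lower means less RPL19A-GFP as with rapamycin TOR inhibition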
MEP2 TOR yeast – yeast TOR pathway MEP2-GFP modulation | S. cerevisiae MEP2-GFP strain, flow cytometry GFP, 3 h; 100% = DMSO control level | GFP response vs DMSO, % at 10 µM | 0.51% of 330,000 active;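 active = GFP response versus DMSO above a set limit, roughly screen mean plus 3 SD, cut at about 180% in these data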;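 also: median GFP fluorescence of the barcode-gated MEP2-GFP cells per well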
LAP4-GFP pick2 – yeast LAP4-GFP modulation, second cherry pick; shares compounds with LAP4-GFP MLPCN; S. cerevisiae LAP4-GFP strain, flow cytometry GFP, 3 h; GFP response vs DMSO, % at 10 µM; 20% of 590 active;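 active = GFP signal as percent of the solvent control above about 150%, meaning raised reporter expression, limit read from the data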;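 also: ratio of well median GFP fluorescence to plate DMSO mean so 100% = DMSO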
MEP2-GFP pick2 – reconfirmed MEP2-GFP TOR pathway modulator in yeast; shares compounds with LAP4-GFP MLPCN; S. cerevisiae MEP2-GFP strain, flow cytometry GFP, 3 h; GFP response vs DMSO, % at 10 µM; 10% of 590 active; AID 2622;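 active = GFP signal above 150% of the solvent control wells, that is a rise of more than half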;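 also: median channel GFP fluorescence of all gated yeast cells per well; ratio of median GFP to plate DMSO average so 100% = DMSO level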
RPL19A-GFP pick2 – yeast RPL19A-GFP TOR reporter modulation, second cherry pick. S. cerevisiae RPL19A-GFP strain, flow cytometry GFP, 3 h; hits give low values; 100% means same as DMSO wells. AID 2623. shares compounds with LAP4-GFP MLPCN. GFP response vs DMSO, % at 10 µM. 3% of 590 active;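 active = under 65% GFP response relative to DMSO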;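 also: median GFP channel fluorescence per well over the all cells gate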
CIT2-GFP pick2 – second confirmation of modulators of TOR reporter CIT2-GFP in yeast; shares compounds with LAP4-GFP MLPCN; S. cerevisiae CIT2-GFP strain, flow cytometry GFP, 3 h; DMSO control wells read 100%; GFP response vs DMSO, % at 10 µM; 8% of 590 active; AID 2624;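 active = GFP response vs DMSO above about 150%, limit read from the data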;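 also: median green fluorescence per well over all gated yeast cells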
AGP1 GFP CP2 – second confirmation of modulators of TOR reporter AGP1-GFP in yeast; 590 tested, under 10 active; S. cerevisiae AGP1-GFP strain, flow cytometry GFP, 3 h; shares compounds with LAP4-GFP MLPCN; percent response vs DMSO, % at 10 µM;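 active = over 150 percent of DMSO response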;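 also: median GFP channel fluorescence over all cells without mother daughter split; sample median GFP divided by mean DMSO control so 100% equals DMSO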
s288c autofluor – counter-screen for compound autofluorescence in yeast s288c cells; shares compounds with LAP4-GFP MLPCN; S. cerevisiae s288c, 520 nm autofluorescence, flow cytometry, 3 h; hits give high values; zero means same as solvent-only cells; fluorescence change (kMESF span) at 33 µM; 610 tested, under 10 active; AID 2757;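 active = fluorescence span over the dose series, or activity score, above about 33, limit read from the data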
s288c autofl DR – counter-screen for autofluorescence of TOR hits in yeast s288c. shares compounds with LAP4-GFP MLPCN. 110 tested, under 10 active. fluorescence change (span) at 33 µM. S. cerevisiae s288c parental, compound autofluorescence, flow cytometry, 3 h;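 active = fluorescence change span, or the activity score built from it, above 25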
TORC1 bypass – compounds blocking wildtype yeast growth but not TORC1 bypass cells. shares compounds with LAP4-GFP MLPCN. S. cerevisiae BY4741 spot growth rating, 48-72 h; hits give low values. growth rating (0-3) at 30 µM. 120 tested, under 10 active;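 active = growth rating at most 1 for wild type yeast while the TORC1 bypass strain still grows fully, rated 3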
Starred values were filed as active, the others as inactive; / = no result given.

SMILES	AGP1-GFP MLPCN	Pemphigus Ab inh	CIT2 TOR yeast	LAP4-GFP MLPCN	RPL19A TOR yeast	MEP2 TOR yeast	LAP4-GFP pick2	MEP2-GFP pick2	RPL19A-GFP pick2	CIT2-GFP pick2	AGP1 GFP CP2	s288c autofluor	others
Cc1c(NC2=C(Cl)C(=O)N(c3ccccc3Cl)C2=O)c(=O)n(-c2ccccc2)n1C	105.1	97.5	106.8	90.5	102.9	100.8	/	/	/	/	/	0.1
O=c1c2sc(-c3ccccc3)cc2nc2n1CCC2	60.3	100.0	71.8	120.8	58.8	101.0	101.2	101.3	59.3*	90.4	65.9	0.91
CC(=O)Nc1ncnc2c1c(-c1ccc(Cl)cc1)nn2C(C)(C)C	84.8	105.7	54.6	146.3	64.5	87.8	113.2	106.5	59.3*	68.1	79.3	-0.91	s288c autofl DR=0.14;TORC1 bypass=3
CCCCCCCCCCCCCCCC[n+]1cccc2ccccc21	6.8	/	26.2	39.9	11.5*	53.9	154.3*	138.0	81.3	100.1	95.0	0.91
O=S(=O)(Nc1ccc(S(=O)(=O)Nc2nccs2)cc1)c1ccc2c(c1)OCCO2	109.0	102.6	/	103.7	109.1	101.7	/	/	/	/	/	/
COc1ccc(N2CC(C(=O)Nc3nnc(SCC(=O)N4CCOCC4)s3)CC2=O)cc1 (configuration not stated)	118.0	/	109.7	157.5*	89.5	130.8	105.2	111.8	101.2	104.3	103.1	/
Clc1ccc(OCCCn2cncn2)cc1Cl	91.9	98.5	86.3	106.6	93.1	92.6	/	/	/	/	/	/
O=C(NCc1ccco1)C(=O)NCC1OCCN1C(=O)c1ccc(Cl)cc1 (configuration not stated)	95.1	100.4	97.8	97.5	57.0	165.2	101.9	104.8	99.6	100.7	98.6	/
Cc1c(NC2=C(Cl)C(=O)N(c3ccccc3)C2=O)c(=O)n(-c2ccccc2)n1C	98.6	97.8	95.4	142.7	97.3	96.9	/	/	/	/	/	0.4
COc1ccc(N/N=C(\C#N)C(N)=O)cc1	110.2	90.4	147.5	165.3*	92.0	123.3	/	/	/	/	/	7.85
O=C(CC(=O)c1ccccc1)Nc1ccccc1	89.4	106.2	82.1	91.6	89.3	94.6	105.8	101.5	101.3	100.7	98.4	/
COCCCN1C(=O)C(CC(=O)NC2CCCCC2)CC(C(=O)N2CCOCC2)=C1C (configuration not stated)	/	98.7	/	/	/	/	/	/	/	/	/	/
Nc1ccccc1C#CC(=O)c1ccccc1	121.0	100.0	96.0	227.7*	85.2	117.7	179.4*	143.2	85.6	121.0	130.8	0.5
COc1cc(OC)cc(C(=O)Nc2cccc3cccnc23)c1	92.3	91.1	99.9	98.8	102.1	102.8	/	/	/	/	/	/
COc1ccc(Nc2nc(N)c([N+](=O)[O-])c(NCCO)n2)cc1	/	100.2	/	/	105.2	107.3	/	/	/	/	/	/
O=C1CCCN1CCC(=O)N1CCCC(CO)(Cc2ccccc2)C1 (configuration not stated)	105.3	/	113.2	102.3	102.5	109.4	/	/	/	/	/	/
Cc1nn(-c2ccccc2)nc1C(=O)Nc1cccc(C(=O)NC2CC2)c1	/	106.0	/	/	/	/	/	/	/	/	/	/
CCN1CCC(CNCc2cn(-c3ccc(OC)cc3)nc2-c2ccccc2Cl)C1 (configuration not stated)	103.4	109.0	102.3	100.8	98.0	102.0	/	/	/	/	/	/
Cc1c(NC(=O)C(C)Sc2n[nH]c(N)n2)c(=O)n(-c2ccccc2)n1C (configuration not stated)	149.0	104.2	170.0*	195.9*	57.0	647.5*	97.1	104.8	100.9	108.6	102.2	/
COc1ccc2c(C(F)(F)F)cc(=O)oc2c1C	96.4	73.4	97.5	94.4	95.1	106.8	/	/	/	/	/	/
CCOc1cc(C=C2C(=O)c3ccccc3C2=O)ccc1OCC(=O)Nc1ccc(C)cc1	108.5	99.8	104.9	109.5	104.5	109.3	96.2	99.8	101.9	100.7	99.6	-0.2
Cc1ccc(C(=O)NCC(=O)Nc2ccc(S(=O)(=O)Nc3cc(C)nc(C)n3)cc2)cc1	100.7	97.8	96.2	153.3*	84.8	104.3	100.0	98.2	100.7	102.9	98.1	/
CCOC(=O)COc1ccccc1/C=C\[N+](=O)[O-]	76.5	92.0	74.2	188.4*	72.4	91.4	140.3	122.3	95.7	112.6	101.0	/
CN(C)/C=C1\C(=O)ON=C1c1ccccc1	96.6	106.8	97.6	90.5	98.5	102.4	/	/	/	/	/	/
O=C(C#Cc1cccc([N+](=O)[O-])c1)c1ccccc1	92.7	101.9	82.2	171.3*	88.3	103.3	/	/	/	/	/	0.71
Cc1ccc(S(=O)(=O)N2CCC(C(=O)Nc3ccc4c(c3)OCO4)CC2)cc1	120.3	103.2	113.2	125.8	117.6	119.0	/	/	/	/	/	/
O=C(O)/C=C/C(=O)c1ccc2c(c1)CCc1ccccc1-2	77.5	99.3	59.8	226.3*	72.0	88.8	128.8	164.7*	68.7	87.1	77.0	1.2
CCOC(=O)c1[nH]c2ccccc2c1CCCN1C(=O)c2ccccc2C1=O	99.3	/	89.6	100.5	95.4	105.4	/	/	/	/	/	/

Bioassay records deposited in PubChem BioAssay by NMMLSC.
